# The supplement of paper PMC3724861
# The entries come from a sample that favours hits as a whole. How many sequences the whole screen found active is unknown.
# Test system: T1, Caupolican (Caup) homeodomain DNA-binding domain
# T1 sequence: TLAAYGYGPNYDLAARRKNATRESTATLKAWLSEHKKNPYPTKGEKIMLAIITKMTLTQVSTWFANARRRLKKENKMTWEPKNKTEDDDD
# Test: PBM E-score (8-mer, recovered from the published 9-mer minima) (E-score (dimensionless, -0.5 to 0.5)); Drosophila protein; higher = stronger relative binding preference, active = 0.31 or more
# In short: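 An enrichment score, with higher meaning stronger, expresses relative binding preference for each short DNA word. The protein used was Caup's homeodomain DNA-binding domain (residues 214-303), produced by in vitro transcription and translation and tested at 100 nM on custom-designed protein binding microarrays. The 8-mer values were recovered from published 9-mer scores, each equal to the lower of its two constituent 8-mer scores.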
row,Sequence,PBM E-score
1,CGTATCAA,0.0341 (inactive)
2,CATACAAC,0.27 (inactive)
3,CTGTCCGC,-0.11 (inactive)
4,CACACTGC,-0.0174 (inactive)
5,ACATGAGA,0.344 (active)
6,CAAACACA,0.265 (inactive)
7,AACACGGT,0.351 (active)
8,AAATACAA,0.327 (active)
9,AAAGGTCT,-0.0899 (inactive)
10,ACTGTAAA,0.154 (inactive)
11,CAACAAAG,0.159 (inactive)
12,ATACATGC,0.374 (active)
13,AACAAATG,0.174 (inactive)
14,GCTTGTAA,0.384 (active)
15,GGTTGTGA,0.0824 (inactive)
16,CACATCTA,0.208 (inactive)
17,GCTCCAGC,-0.186 (inactive)
18,ATCGTACA,0.349 (active)
19,GTGTACCA,0.308 (inactive)
20,GCATTACA,0.267 (inactive)
21,ATACACGA,0.33 (active)
22,GTACACCA,0.238 (inactive)
23,GTGCTCCA,-0.0875 (inactive)
24,GACGCACA,-0.0232 (inactive)

row,Sequence,PBM E-score
1,AACCATGG,0.0193 (inactive)
2,CGAACAAA,0.157 (inactive)
3,ACTGTACC,0.107 (inactive)
4,ACAACAAT,0.347 (active)
5,GGGTAACA,0.216 (inactive)
6,CACATCGA,0.0459 (inactive)
7,AGTTGTCC,0.235 (inactive)
8,AGGTGTAA,0.2 (inactive)
9,AGGTTACA,0.191 (inactive)
10,AATGTTCA,0.244 (inactive)
11,AGTTCTGG,-0.0428 (inactive)
12,AGAGTAGG,0.00327 (inactive)
13,AATGACAG,0.219 (inactive)
14,GCAAAGGC,-0.087 (inactive)
15,CACGACCA,0.098 (inactive)
16,ATGTTATA,0.381 (active)
17,ACCACCAC,0.0458 (inactive)
18,CTCGTGTA,0.27 (inactive)
19,AAATATGA,0.164 (inactive)
20,AATTACGT,0.122 (inactive)
21,CCCACTAG,-0.195 (inactive)
22,AAACATAG,0.267 (inactive)
23,AGATGACA,0.227 (inactive)
24,ACGACAAG,≥ 0.317 (active)

row,Sequence,PBM E-score
1,CAATTGTA,0.193 (inactive)
2,ATATTACA,0.35 (active)
3,ACATATAC,0.291 (inactive)
4,AACATCTG,0.22 (inactive)
5,ACCGGTTA,-0.00609 (inactive)
6,ACGCATAT,0.103 (inactive)
7,ACATAATC,0.202 (inactive)
8,AAATAACT,0.19 (inactive)
9,AACGTGTG,0.111 (inactive)
10,TCTATCCA,-0.0275 (inactive)
11,CTTCCGCA,-0.0665 (inactive)
12,ACTAAACC,0.00838 (inactive)
13,AACTTGTA,0.364 (active)
14,CGGTGTTA,0.179 (inactive)
15,AACATAGT,0.287 (inactive)
16,ACGACAAC,0.339 (active)
17,AAGAACAC,0.312 (active)
18,AAGTACTA,0.197 (inactive)
19,ATTACATG,0.447 (active)
20,AACATATA,0.323 (active)
21,CCGGGTCA,-0.18 (inactive)
22,AACGCTGG,-0.0926 (inactive)
23,GGACTCCA,-0.13 (inactive)
24,CTACAAGA,0.263 (inactive)

row,Sequence,PBM E-score
1,GACAAAAA,0.0647 (inactive)
2,CATGTTAA,0.446 (active)
3,ACCCAAGC,-0.122 (inactive)
4,AGGGTATC,-0.045 (inactive)
5,ACTACACT,0.242 (inactive)
6,CAAGGGCC,-0.135 (inactive)
7,CTATTACA,0.346 (active)
8,AACATGAA,0.387 (active)
9,GACCTCTA,-0.142 (inactive)
10,ATGTTTTC,0.33 (active)
11,ACGTTGTA,0.291 (inactive)
12,ATGTAACG,0.347 (active)
13,GGTGTAAA,0.24 (inactive)
14,ACAGGAGT,0.0982 (inactive)
15,CTGACTGC,-0.0466 (inactive)
16,CATCCTGA,0.007 (inactive)
17,CTCGCGTA,-0.0439 (inactive)
18,CATGTCGA,0.412 (active)
19,AAAGATTT,-0.00222 (inactive)
20,ATGTATTC,0.222 (inactive)
21,ACATGTAG,0.476 (active)
22,CCTACATA,0.153 (inactive)
23,ATACATTG,0.261 (inactive)
24,ATGTCGAC,0.326 (active)

row,Sequence,PBM E-score
1,GGCTATAC,-0.0714 (inactive)
2,ACATGTAA,0.468 (active)
3,CAAATACA,0.245 (inactive)
4,GACAAAGA,0.13 (inactive)
5,CTAATAAG,0.0971 (inactive)
6,CGCAGGTA,-0.0146 (inactive)
7,GCTTGTGA,-0.02 (inactive)
8,CTGTTAGC,-0.0813 (inactive)
9,CTTACATC,0.296 (inactive)
10,AAAACTCC,-0.138 (inactive)
11,AGTGTAAC,0.2 (inactive)
12,ACATGAAT,0.336 (active)
13,AGATGCTG,-0.00229 (inactive)
14,GTCGCTTA,0.0465 (inactive)
15,ACACCCTC,-0.0435 (inactive)
16,CTACATCC,0.189 (inactive)
17,ATAGGGGA,-0.137 (inactive)
18,GTGTGTTA,0.275 (inactive)
19,TGCATGAA,0.126 (inactive)
20,GTACCGTA,0.0122 (inactive)
21,TCAAGCAA,0.0149 (inactive)
22,CCCGTCGG,-0.289 (inactive)
23,CATCTCAG,-0.0232 (inactive)
